In the first assay the target is TMCO6. In words: pooled miR-30 sensor sort-seq; sequence = guide strand. As to conditions: shRNA.
On to TTGCAACATTTGTAGCATGTGC, for which the sensor-assay potency score (higher = more potent) was -0.588. As to TTTTCTGCAACATTGCACAGAA, the sensor-assay potency score (higher = more potent) was 0.104. Sequence AACATTTGTAGCATGTGCTGAG showed a sensor-assay potency score (higher = more potent) of 0.662. TTCCTCAGCCTGTAGAAGCTGG yielded a sensor-assay potency score (higher = more potent) of -0.621. Turning to TTTCTCAGCAGCCTCTTGCTGA, the sensor-assay potency score (higher = more potent) is -0.697.

The target in a further assay is TMED3. The assay is described as above. As to conditions: shRNA.
As to TAGCAGTCAACATCGTAGTGGC, the sensor-assay potency score (higher = more potent) was -0.101. In the case of TTGTCCGGCAGCTCGAAGGTGA, the sensor-assay potency score (higher = more potent) was -0.973. TTGAAAGTCAAAGTAGACGGTC yielded a sensor-assay potency score (higher = more potent) of -0.0324.

For the sequence ATCGTCTCGCCAACAGACCAGT, the sensor-assay potency score (higher = more potent) is -1.25. In turn, TATTAAGGTCTTCCGCTCGGGC displayed a sensor-assay potency score (higher = more potent) of -0.618. In turn, TTCGTTTCTCTGTAGATGGTGT gave a sensor-assay potency score (higher = more potent) of 0.459. The same measure, in the same setting: the result for TAGTTGTAAATGTCTTTTCAGC reads -1.07; that for TTCAACAGTAGCACCTGACTGA, 0.248; that for TACATAGCAGTCAACATCGTAG, -0.235. As for TACCACAGCAGCATCGTTCTGC, the sensor-assay potency score (higher = more potent) worked out at 0.426. Sequence TACTGCTTCTTCGTTTCTCTGT returned a sensor-assay potency score (higher = more potent) of -0.244. Turning to ATAGCAGTCAACATCGTAGTGG, the sensor-assay potency score (higher = more potent) was -0.497.

Values taken from the OligoGym collection.
Note: reference of the scale not given here.
